In the supplement of paper PMC12632987:

Target: GABARAPL2, P60520
Experiment: median log2 fold change of GCK-ALFA target abundance (FLAG IP / Myc IP barcode read proportion) (log2 ratio); each designed protein is fused to an ALFA-tag nanobody in HEK293 cells to bring the named protein to FLAG-tagged glucokinase (GCK); Myc marks an untargeted standard; higher = target protein stabilised (more abundant)
Details: target protein: 3xFLAG-MCP-GCK-ALFA reporter; HEK293 landing pad (RPLP)
Procedure, shortened: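 Sequencing of reverse-transcribed, amplified circular RNA barcodes from anti-FLAG and anti-Myc immunoprecipitates provided the readout for an ALFA-nanobody-fused binder library recombined into HEK293 landing-pad cells. Those cells were induced with 2 μg mL^−1 doxycycline, transfected with a plasmid expressing a FLAG-tagged target and a Myc-tagged standard, and lysed after 48 h. Target abundance is the per-binder median log2 ratio of FLAG to Myc barcode read proportions. Only barcodes at a proportion of ≥10^−7 in both replicates and binders with ≥3 barcodes per replicate were kept, with a 10^−6 pseudocount added before the two replicates were pooled.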

GABARAPL2, P60520, sequence (P60520 whole entry, the tested form may be a part): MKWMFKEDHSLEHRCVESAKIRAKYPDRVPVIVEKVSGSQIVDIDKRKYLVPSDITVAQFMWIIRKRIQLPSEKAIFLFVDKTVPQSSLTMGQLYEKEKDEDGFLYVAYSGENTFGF

Binder | median log2 fold change
GBRAPL2_0_7253 (protein) KEELLEKLLSLSIEEAIKEVKKLAEEVIKYIKEKPEEGLKKAEELAEIFAELIEARKDEKLIKAVEEAIEKIVEEAKKIDPNEAAYIASIIGSALYEVES | 0.152
GBRAPL2_0_7244 (protein) MEELLKRLLSLSLEEAKKEIKELAEKVIKLIREKPEEGIKAAEELMEVFAEVLVERKDEELEEVVEEAVDAIVEEVAKVDPNAAAYIDAIFGSAIMEVEG | -0.291
GBRAPL2_0_7248 (protein) MEELLKELLSLSTEERKKKIKELAKEAVKLIKEDPEKGLEAAIELAEVFAKVIEETKNEEIAEVVDEAIDLIVKEAAEVDPNAAAEIASIVGSALLELEM | 0.0975
GBRAPL2_0_7250 (protein) MEELLKELLSLSLEEAKKKIKELTEEVIKLIEKDPKKGLEKAIELAEIFAEYLIERKNEELEEVIDEAIDKLVKKVAEVDPNEAAYIDAIIGSAIMEVEG | -0.0651
GBRAPL2_128_7270 (protein) MKIVELDVNVKDEESYELALEILDEIAKNSSPEVKDLAEAARDLVEEAKKRGFGENVTAVDILSDEDAEELKKIYEELKKKYGEEKVNSVLELEISDVPP | -0.268
GBRAPL2_0_7246 (protein) MEELKKELLSLSLEEAKKKIKELAEKVIKLIKEDPEKGIEEAEKLTEVFAEVLVERKDEELKKVVEEAVEKIVEEVKKVDPKAAAYIDAIYGSALMEVEG | 0.169
GBRAPL2_106_7264 (protein) EGLEKARKLAKEALEKAKKLPEAFKKGDEEAIDELLELLDELTRLAIELGLDEVAALVADAFDNVFAASEDPETAEEDLEEAIKDLEEALKLIEKKIKEL | -0.195
GBRAPL2_128_7272 (protein) MKLVEITINIKDEESYNLAIEILDRIAEKSSPEVADLADAAKDAAEIAAENGYDEKVVVVDVLSEEEAEELKKIYEEIKKELGEEKVKSVVELEITDIEP | -0.21
GBRAPL2_0_7242 (protein) MEELLEELLSLSLEEAKARIRELAEEAIKLLKEDPEEGKKYAEELVEVFAEVLEKTKNEELREVIEEEVDRIVKEAAEIDPNFAAYLASIMGSAIYEVES | 0.159
GBRAPL2_0_7259 (protein) LEEVLEEMKELSIEEAAELAKKYVKELVADPSVTPEQFLEAAEALLEVLAEKVKEEKTEEALEIFDEAVDYFTEEAKKIDPETAAAVATYGGSLLYEIES | 0.154
GBRAPL2_0_7245 (protein) MEELLEKLLSLSLEEAKKKIKELAEKAIKLIKEDPEKGIKEAEKLAEVFAEVLEKRKDEELLKVIEEAIDKIVKEVAKVDPNAAAYIDAIFGSAIMEVEG | 0.154
GBRAPL2_106_7265 (protein) SGLEELLKLLEEALEKAKKLPEAFKKGDEEAVDELLELLDEATRLAIELGLDEVAALVAAAFDDVFAASEDPETAEEDFEEAIEDLEEAKELVEKRLEEE | -0.285
GBRAPL2_0_7251 (protein) MEELLEELLSLSLEEAKKKIKELAEKVIKLIKEDPEKGLEEAEKLAKVFAEYLIETKNEELEKVIDEAIDKIVKEVAKIDPNKAAYIDAIIGSAIMEVES | -0.108
GBRAPL2_0_7258 (protein) LEEILKEMKTLSIEEAAELAKEEAERLVADPSVTPDEFEAAAFAMLEVLAEKVKKEKTEEALEIFDEAVDHFTALAAKIDPLTAAAVATHGGSLIYEIES | -0.0288
GBRAPL2_0_7257 (protein) MEEVLKKMKELSIEEAAKLAKEEIEKLVADPSVTVEELEEAIEKLLEVLAEKVKEEKTEEALEILDEFVDYATELAAKVDPNLAAYVASYGGSLLYELEE | -0.0513
GBRAPL2_106_7266 (protein) EKLEELKKLLEEALELAKKLPEAFKAGDEEAIDELLDLLDEATRLAIELGLDEVAALVADAFDNVFAASEDPETAEEDFKEAIKNLEEALKLVEEELKKL | 0.00104

Binder | median log2 fold change
GBRAPL2_0_7249 (protein) MEEELKELLSLSTEEAKKKIKEKAKEVIELIKKDPEEGLKAAEELAEIFAEYLEKTKNEELEEVIDEAIDEIVKEVAKVDPNEAAYIDAIIGSAIMEVEG | -0.0458
GBRAPL2_0_7255 (protein) LEEVLKKMKESSIEEAVELAKEEADRLVADPSVTPEEFEEAAVALLEVLAEKAKEEKTEEALELLEEAVDYLTELAKKVDPDVAAFIDTYGGSLLYELEE | -0.088
GBRAPL2_0_7241 (protein) MEELLKRLLSLSLEEAKAEIKRLAEEVIKLIKEDPEKGKKEAEELVEVFAEYLIKSKNEELLEVIEEEVDKIVKEVAKIDPNFAAYLDSIIGSAIAEVES | 0.00211
GBRAPL2_0_7252 (protein) MEELLKELLSLSLEEAKAAIEKLAEEVIKLIEKDPEKGLKAAEELAEVFAEYLIERKNEELEEAIVKAIDKLVKEVAKVDPNKAAYIDSIIGSAIMEVEG | 0.0463
GBRAPL2_128_7271 (protein) KKIVEIDVDIKDEESYNLALEILDEISENSSPEVKKLADAAKDLVESAKEEGFGENVTAVDILSDEEAALLQKIYEEIKKKYGKEKVNSVVKLDISDVPP | -0.852
GBRAPL2_0_7260 (protein) MEEVLEKMKKLSLEEATKLAKEYLEKLRADPNVTKEEFEEAAEKLLEVLAEKAKKEKTEEALELFDEFVDYFTELAKKIDPNLAAYIASYGGSLLYEIES | 0.248
GBRAPL2_0_7262 (protein) MEKVLEEMEKLSIEEAAKLAKEYAEKLKADPSVSPEQFEEAVLALLEVLYKKVKKEKTEKALEIFEEAVDYFTELAAEVDPNLAAYVDSYAGSLIMELEE | 0.203
GBRAPL2_0_7243 (protein) MEELLKELLSLSLEEAKAAIKELAEEAIKLIREDPEKGIKYAEELMEVFAEVLEKRKDEELLKVIEEAVEKIVEEVAKVDPNEAAYIDAIFGSAVMEVEG | 0.0124
GBRAPL2_0_7261 (protein) MEEVLEKMKKLSIEEAAKLAKEYLEKLRNDPSVTPEEFEEAALKILEVLAEKVKKEKTEEALEIFEELVDYATKLAAEIDPNLAAYIDSYGGSLIMELEE | 0.0589
GBRAPL2_0_7256 (protein) LEEVLEEMKKLSIEEAAKLAKEYAEKLLADPSVTPEEFLEAIEKLLEVLAEKVKEEKTEEALEIFEEAVDYFTALAAKIDPNLAADVATYGGSLLYEIEE | 0.0867
GBRAPL2_106_7267 (protein) EKLKELLKQLEELAKKIEELLKKADENDEELIDETLELLNEATRQAIEAGLDEVAALLADAFNHVFEAKENPEERKENLEEALKDVKEAIKLVKKKIKEA | 0.226
GBRAPL2_106_7268 (protein) KKLEEILEELEEALELVEELLERAEEKDEELLDETLELLDRVTRLAIEAGLDEVAALVADAANDVFAAEEDPENRKEYLERAKEDLEEAIKLVKEKIKEA | -0.012
GBRAPL2_106_7269 (protein) EELKELLEKLKELKEKIEELLEKAEEKDEELYDETIELADEVTRLAIELGLDEVAALIADAANDIFEALENPEERKEDLEEALEDVEEAIKLVEEEIKKE | -0.274
GBRAPL2_0_7254 (protein) MEKLLKELLSLSVEEAQKAIKEEAEKVVKYLKEDPEKGLEKAEELAEVFAELLKERKDEKLEETIEEAIDKIVKEAAKIDPNKAAYIAAIIGSALYEVES | 0.0528
GBRAPL2_0_7247 (protein) MEELLKELLELSVEEAKKKIKELAKKAVELIKKDPEKGLEEAEKLAEVFAEYLEETKNEELAEAVDEAARLLVEEAEKVDPNAAAYIASEVGSALLDLEM | -0.0333
GBRAPL2_0_7263 (protein) LEKVLEEMKKLSIEEAKKLAKEYLEKLRDDPSVTPEEFLEAALKILDVLYEKVKKEKTEEALEIFEEFRDFAVELAAKVDPNIAAEVDSYAGSLIMELEE | 0.11
